Measured values published in the supplement of paper PMC6522484.
Several values for one entry are separate records, joined by “and”; a condition that tells them apart may be missing. Identical values can stand only once. ± gives the standard deviation of the averaged measurements.

Experiments:
DLD1 [1] = assay: cell viability (CellTiter-Glo) relative to plate median (fraction of plate median); higher = more viable cells; conditions: 5 µM; treatment time 24 h; reporter: 7TFP
Outline: (§1)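 Luminescence, normalised well by well to the plate median, is tabulated as a mean of independent replicates. There were two replicates, run on colorectal cancer lines stably transduced with lentiviral TCF/Wnt firefly luciferase reporters and dosed with library compounds at a final 5 µM for 24 h. Readouts were firefly luciferase or CellTiterGlo on parallel plates.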

HCT116 = assay: as above; conditions: 5 µM; treatment time 24 h; reporter: TCF4/Wnt
Outline: as §1

SW480 [2] = assay: as above; conditions: 5 µM; treatment time 24 h; reporter: 7TFP
Outline: as §1

DLD1 [3] = assay: TCF/Wnt firefly luciferase reporter signal relative to plate median (fraction of plate median); higher = higher Wnt reporter signal; conditions: 5 µM; treatment time 24 h; reporter: 7TFP
Outline: as §1

SW480 [4] = assay: as above; conditions: 5 µM; treatment time 24 h; reporter: 7TFP
Outline: as §1

Structure (SMILES) | cell viability (DLD1 [1]) | cell viability (HCT116) | cell viability (SW480 [2]) | TCF/Wnt firefly luciferase reporter signal (DLD1 [3]) | TCF/Wnt firefly luciferase reporter signal (SW480 [4])
CC[C@H](C)C(=O)O[C@H]1C[C@@H](C)C=C2C=C[C@H](C)[C@H](CC[C@@H]3C[C@@H](O)CC(=O)O3)[C@H]21 [Mevinolin, Lovastatin] | 0.966 ± 0.1 | 0.931 ± 0.048 | 0.942 ± 0.017 | 0.836 ± 0.26 | 0.943 ± 0.029
Nc1ncnc2c1ncn2[C@@H]1O[C@H](COP(=O)(O)O)[C@@H](O)[C@H]1O | 0.958 ± 0.025 | 0.983 ± 0.081 | 1.03 ± 0.059 | 1.09 | 0.974 ± 0.12
OCCN(CCO)c1nc(N2CCCCC2)c2nc(N(CCO)CCO)nc(N3CCCCC3)c2n1 | 0.905 ± 0.0042 | 0.991 ± 0.013 | 0.973 ± 0.016 | 1.13 ± 0.042 | 1.03 ± 0.028
COc1cc(/C=C/C(=O)N2CCC=CC2=O)cc(OC)c1OC | 0.939 ± 0.037 | 0.717 ± 0.099 | 1.11 ± 0.042 | 0.704 ± 0.14 | 0.773 ± 0.095
CN(C)CCc1c[nH]c2ccc(C[C@H]3COC(=O)N3)cc12 | 0.931 ± 0.059 | 1.08 ± 0.078 | 1.04 ± 0.014 | 1.03 ± 0.021 | 0.95 ± 0.069
OCC(O)C(O)C(O)CO (stereo not given) | 0.921 and 1.07 | 0.918 and 1.01 | 0.905 and 0.944 | 1.02 and 1.01 | 1.06 and 1.04
C/C=C(/C(=C/C)c1ccc(O)cc1)c1ccc(O)cc1 | 0.987 ± 0.018 | 0.997 ± 0.061 | 1 ± 0.015 | 1.07 ± 0.15 | 1.09 ± 0.071
COc1cc(OC)c(-c2c(OC)cc(OC)cc2OC)c(OC)c1 | 1.015 ± 0.0071 | 0.953 ± 0.14 | 1.02 ± 0.014 | 0.926 ± 0.018 | 1.01
CC(C)C[C@@H]1NC(=O)[C@H](CCCN)NC(=O)[C@H](C(C)C)NC(=O)[C@H](Cc2ccc(O)cc2)N[C@@H](CCC(=O)O)C(=O)N[C@@H](CC(N)=O)C(=O)[C@@H](Cc2ccccc2)NC(=O)[C@H](Cc2ccccc2)NC(=O)[C@@H]2CCCN2C(=O)[C@@H](Cc2ccccc2)NC1=O | 0.894 ± 0.091 | 0.71 ± 0.072 | 0.486 ± 0.082 | 0.685 ± 0.041 | 0.469 ± 0.1
C=CC1=C(C)/C(=C/c2[nH]c(Cc3[nH]c(/C=C4\NC(=O)C(C)=C4C=C)c(C)c3CCC(=O)O)c(CCC(=O)O)c2C)NC1=O | 1.04 ± 0.087 | 1.03 | 0.98 ± 0.018 | 0.964 ± 0.15 | 0.936 ± 0.018
CC(C)C(=O)Nc1ccc([N+](=O)[O-])c(C(F)(F)F)c1 | 1.055 ± 0.0071 | 0.984 ± 0.037 | 1.02 ± 0.029 | 0.924 ± 0.047 | 0.9955 ± 0.0064
COc1ccc(-c2coc3cc(OC)cc(OC)c3c2=O)cc1 | 1.03 ± 0.086 | 1.04 | 1.035 ± 0.0071 | 0.963 ± 0.11 | 1.04 ± 0.028
O=C(N[C@H](CO)[C@H](O)c1ccc([N+](=O)[O-])cc1)C(Cl)Cl | 0.939 ± 0.013 | 0.918 ± 0.14 | 1.04 ± 0.042 | 1.09 ± 0.085 | 1 ± 0.013
N=C(N)c1ccc(OCCCCCOc2ccc(C(=N)N)cc2)cc1 | 0.93 ± 0.21 | 0.9365 ± 0.0078 | 1.01 ± 0.014 | 1.035 ± 0.0071 | 0.795 ± 0.013
CCOC(=O)C(=O)C1(C(=O)OCC)Oc2cc(OC)cc(OC)c2C(=O)C1c1ccccc1 (stereo not given) | 0.978 ± 0.03 | 0.951 ± 0.23 | 1.01 ± 0.13 | 0.939 ± 0.083 | 1.02 ± 0.069
CCN(Cc1ccncc1)C(=O)C(CO)c1ccccc1 (stereo not given) | 0.9915 ± 0.0035 | 0.976 ± 0.048 | 1.04 ± 0.021 | 1.04 ± 0.057 | 1.08 ± 0.078
C[C@H]1O[C@@H](O[C@H]2[C@@H](O)C[C@H](O[C@H]3[C@@H](O)C[C@H](O[C@H]4CC[C@@]5(C)[C@H](CC[C@@H]6[C@@H]5CC[C@]5(C)[C@@H](C7=CC(=O)OC7)CC[C@]65O)C4)O[C@@H]3C)O[C@@H]2C)C[C@H](O)[C@@H]1O | 0.706 ± 0.19 | 0.33 ± 0.2 | 0.774 ± 0.052 | 0.157 ± 0.14 | 0.32 ± 0.11
C[n+]1c2cc(N)ccc2cc2ccc(N)cc21 | 1.05 ± 0.014 | 0.951 ± 0.084 | 1.08 ± 0.042 | 1.4 ± 0.27 | 1.01 ± 0.08
COc1cc2oc3cc(OC)c(OC)c(CC=C(C)C)c3c(=O)c2c(OC)c1CC=C(C)C | 1.03 ± 0.028 | 1.08 ± 0.13 | 1.035 ± 0.0071 | 1.23 ± 0.12 | 1.02 ± 0.06
CCN(CC)CC(=O)Nc1c(C)cccc1C | 1.05 | 1.1 ± 0.021 | 1.02 ± 0.021 | 1.06 ± 0.05 | 1.03 ± 0.021
CN(N=O)C(=O)N[C@H]1C(O)O[C@H](CO)[C@@H](O)[C@@H]1O (mixture of isomers) | 0.999 ± 0.03 | 1.03 ± 0.064 | 1.08 ± 0.021 | 0.962 ± 0.15 | 1.005 ± 0.0071
Cc1cccc(CN2CCN(C(c3ccccc3)c3ccc(Cl)cc3)CC2)c1 (stereo not given) | 1.06 ± 0.028 | 1.05 ± 0.028 | 0.987 ± 0.0099 | 1.02 ± 0.038 | 0.998 ± 0.046
NCCC(=O)c1ccccc1N | 1.03 ± 0.052 | 1.08 ± 0.057 | 0.987 ± 0.0085 | 0.981 ± 0.042 | 0.838 ± 0.016
N[C@@H](Cc1ccc(O)c(O)c1)C(=O)O | 1.075 ± 0.0071 | 1.03 ± 0.064 | 0.99 ± 0.071 | 1.01 ± 0.04 | 1.09 ± 0.042
C=C1CCC2C(CC2(C)C)C(=C)CC/C1=N/O (stereo not given) | 1.03 ± 0.035 | 1.02 ± 0.11 | 1 ± 0.023 | 1.095 ± 0.0071 | 0.907 ± 0.037
O=C1N=C(O)NC1(c1ccccc1)c1ccccc1 | 1.06 ± 0.05 | 0.957 ± 0.015 | 1.005 ± 0.0071 | 1.08 ± 0.021 | 1.08 ± 0.021
C#C[C@]1(OC(C)=O)CC[C@H]2[C@@H]3CCC4=CC(=NO)CC[C@@H]4[C@H]3CC[C@@]21CC (mixture of isomers) | 1 ± 0.057 | 1.025 ± 0.0071 | 0.98 ± 0.025 | 1.055 ± 0.0071 | 0.97 ± 0.04
O=C1OC(c2ccc(O)cc2)(c2ccc(O)cc2)c2ccccc21 | 1.01 ± 0.12 | 1.03 ± 0.12 | 1.025 ± 0.0071 | 0.981 ± 0.069 | 1.04 ± 0.057
CC(N)CCCC(C)(C)O (stereo not given) | 1.01 ± 0.092 | 0.955 ± 0.078 | 0.933 ± 0.022 | 1.03 ± 0.021 | 1.04 ± 0.035
Cn1cnc2c1c(=O)[nH]c(=O)n2C | 1.04 ± 0.028 | 1.16 ± 0.092 | 1.03 ± 0.035 | 1.17 | 1.09 ± 0.028
